Unmarked numbers belong to inactive results. For some of these results: Entries with a potency or affinity are not part of this list. Calls of active or inactive are those of the source. Unless noted, no rule for the calls is given here.
Assays:
[1] = antimalarial activity against Dd2 strain (AID 2302;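 active = growth inhibition above 50% at the single 2 µM test dose, taken to imply half-maximal potency below 2 µM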;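 also: 0% = DMSO untreated growth and 100% = chloroquine plus artemisinin killed control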); conditions: P. falciparum Dd2 in RBCs, LDH growth readout, 72 h; at 2 µM; hits give high values
[2] = HepG2 cytotoxicity, primary screen, cytotoxicity control for P. falciparum antimalarial project, cell-based, ATP luminescence (AID 2303;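 active = inhibition above 50%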;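 also: 0% = DMSO wells and 100% = digitonin-killed cells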); conditions: HepG2 viability, 24-48 h, at 10 µM, hits give high values
[3] = target: L-lactate dehydrogenase (Plasmodium falciparum (isolate CDC / Honduras)) (UniProt Q27743); assay: PfLDH activity inhibition – cell lysate, 3D7 strain, counter-screen for P. falciparum growth inhibition project (AID 2304);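 also: 0% = vehicle and 100% = reference inhibitor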; conditions: P. falciparum 3D7 crude extract, LDH APAD/NBT absorbance; at 2 µM; hits give high values
L-lactate dehydrogenase (Plasmodium falciparum (isolate CDC / Honduras)), sequence (Q27743 whole entry, looked up): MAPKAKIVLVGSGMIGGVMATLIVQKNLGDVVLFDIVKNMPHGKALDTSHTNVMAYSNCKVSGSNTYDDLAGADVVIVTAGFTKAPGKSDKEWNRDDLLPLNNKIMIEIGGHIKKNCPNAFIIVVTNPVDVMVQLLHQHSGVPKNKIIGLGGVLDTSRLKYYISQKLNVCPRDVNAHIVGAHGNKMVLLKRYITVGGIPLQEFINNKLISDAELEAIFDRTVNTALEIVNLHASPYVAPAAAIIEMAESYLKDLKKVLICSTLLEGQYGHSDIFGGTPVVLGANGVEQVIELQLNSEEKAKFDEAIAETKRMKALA

[4] = inhibition of 3D7 malaria parasite growth – strain 3D7 (AID 2306);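 also: 0% = DMSO wells and 100% = chloroquine plus artemisinin control wells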; conditions: P. falciparum 3D7 erythrocytic growth, LDH absorbance, 72 h; at 2 µM; hits give high values
[5] = target: Calcium-dependent protein kinase 1 (Plasmodium falciparum (isolate 3D7)) (UniProt P62344); assay: PfCDPK1 kinase inhibitors, biochemical, TCAMS library (AID 1159585; cut-off not given, nearly all actives have IC50 up to about 0.98 µM;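 also: inhibitors leave more ATP so luminescence rises with inhibition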); conditions: recombinant PfCDPK1, Kinase-Glo ATP depletion luminescence
Calcium-dependent protein kinase 1 (Plasmodium falciparum (isolate 3D7)), sequence (P62344 whole entry, looked up): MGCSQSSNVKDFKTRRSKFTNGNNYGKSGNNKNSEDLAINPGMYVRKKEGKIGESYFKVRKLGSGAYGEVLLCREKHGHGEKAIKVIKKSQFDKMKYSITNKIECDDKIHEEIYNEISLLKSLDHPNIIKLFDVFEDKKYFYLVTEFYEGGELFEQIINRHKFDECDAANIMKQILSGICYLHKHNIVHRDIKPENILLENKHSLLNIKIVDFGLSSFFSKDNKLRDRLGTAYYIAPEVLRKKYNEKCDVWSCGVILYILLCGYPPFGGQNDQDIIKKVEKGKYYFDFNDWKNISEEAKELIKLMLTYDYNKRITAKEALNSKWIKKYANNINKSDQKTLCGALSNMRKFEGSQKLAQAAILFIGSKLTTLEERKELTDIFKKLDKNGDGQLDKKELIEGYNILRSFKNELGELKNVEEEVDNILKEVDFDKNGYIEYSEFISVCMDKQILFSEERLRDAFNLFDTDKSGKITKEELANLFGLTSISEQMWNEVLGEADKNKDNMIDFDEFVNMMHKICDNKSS

[6] = target: Plasmodium falciparum protein kinase 6 (PK6, PF3D7_1337100) (UniProt Q8IDW1); assay: PfPK6 kinase inhibitors, biochemical, TCAMS library (AID 1159586); conditions: recombinant PfPK6, Kinase-Glo ATP depletion luminescence
Plasmodium falciparum protein kinase 6 (PK6, PF3D7_1337100), sequence (Q8IDW1 1-305): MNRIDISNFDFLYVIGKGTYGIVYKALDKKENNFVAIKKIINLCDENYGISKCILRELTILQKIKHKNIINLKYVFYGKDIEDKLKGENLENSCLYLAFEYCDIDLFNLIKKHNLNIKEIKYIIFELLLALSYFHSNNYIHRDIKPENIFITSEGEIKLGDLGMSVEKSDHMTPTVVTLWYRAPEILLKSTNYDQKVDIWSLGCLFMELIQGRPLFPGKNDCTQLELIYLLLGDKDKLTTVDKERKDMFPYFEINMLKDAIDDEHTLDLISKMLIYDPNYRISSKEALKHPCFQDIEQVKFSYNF

[7] = target: Protein kinase 7 (PK7), Plasmodium falciparum 3D7 (PF3D7_0213400) (UniProt Q7YTF7); assay: inhibition of Plasmodium PK7 catalytic activity – biochemical, TCAMS antimalarial set, Kinase-Glo luminescence (AID 1159587); conditions: recombinant PfPK7, Kinase-Glo ATP depletion luminescence
Protein kinase 7 (PK7), Plasmodium falciparum 3D7 (PF3D7_0213400), sequence (Q7YTF7 1-343): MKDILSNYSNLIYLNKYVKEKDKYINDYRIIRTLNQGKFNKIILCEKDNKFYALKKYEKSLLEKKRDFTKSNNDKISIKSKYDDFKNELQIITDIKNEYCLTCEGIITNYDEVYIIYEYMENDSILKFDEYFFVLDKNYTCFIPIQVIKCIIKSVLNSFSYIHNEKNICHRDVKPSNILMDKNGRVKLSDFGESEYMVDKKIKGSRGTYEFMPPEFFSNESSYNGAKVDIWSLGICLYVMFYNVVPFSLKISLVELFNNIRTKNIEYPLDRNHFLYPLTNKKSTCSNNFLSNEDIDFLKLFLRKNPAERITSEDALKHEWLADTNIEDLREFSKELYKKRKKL

[8] = target: Calcium-dependent protein kinase 4 (Plasmodium falciparum (isolate 3D7)) (UniProt Q8IBS5); assay: PfCDPK4 kinase inhibitors, biochemical, TCAMS library (AID 1159588; cut-off not given, nearly all actives have IC50 up to about 0.91 µM); conditions: recombinant PfCDPK4, Kinase-Glo ATP depletion luminescence
Calcium-dependent protein kinase 4 (Plasmodium falciparum (isolate 3D7)), sequence (Q8IBS5 whole entry, looked up): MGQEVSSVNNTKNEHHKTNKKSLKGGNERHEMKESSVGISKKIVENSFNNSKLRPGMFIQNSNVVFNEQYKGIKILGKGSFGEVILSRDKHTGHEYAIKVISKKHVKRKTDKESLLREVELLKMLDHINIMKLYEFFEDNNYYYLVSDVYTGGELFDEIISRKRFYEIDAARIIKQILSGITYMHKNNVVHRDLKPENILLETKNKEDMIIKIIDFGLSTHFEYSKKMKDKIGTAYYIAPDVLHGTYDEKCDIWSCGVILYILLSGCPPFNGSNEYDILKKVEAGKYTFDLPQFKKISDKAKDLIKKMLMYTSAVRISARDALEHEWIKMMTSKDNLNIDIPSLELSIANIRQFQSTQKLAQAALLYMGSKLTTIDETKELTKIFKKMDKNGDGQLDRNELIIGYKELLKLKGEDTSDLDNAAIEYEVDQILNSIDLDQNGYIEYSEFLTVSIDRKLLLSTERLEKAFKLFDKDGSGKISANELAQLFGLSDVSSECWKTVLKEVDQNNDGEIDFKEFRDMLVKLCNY

SMILES | growth inhibition [1] | inhibition [2] | inhibition [3] [%] | growth inhibition [4] | outcome [5] | outcome [6] | outcome [7] | outcome [8]
Cn1c(=N)n(CC(=O)N2CCc3ccc(Cl)cc3C2Cc2ccc(Cl)c(Cl)c2)c2ccccc21 (stereo not drawn) | 52% (active) | 99% (active) | -1 | 102% (active) | inactive | inactive | inactive | inactive
O=C(c1ccc2ccccc2n1)N1CCCc2cc(Br)ccc21 | 74% (active) | 19% | -3 | 97% (active) | inactive | inactive | inactive | inactive
COc1ccc2nccc(CCC3(O)CCC(NCc4cc5c(cc4F)SCC(=O)N5)CC3)c2c1 (stereo not drawn) | 48% | 9% | -2 | 87% (active) | inactive | inactive | inactive | inactive
CCC(C)(C)C1CCc2nc(N)nc(N)c2C1 (stereo not drawn) | 97% (active) | 71% (active) | 4 | 95% (active) | inactive | inactive | inactive | inactive
CC(C)NCc1cccc(-c2cccc(-c3nc4ccccc4[nH]3)c2)c1 | 22% | 11% | -2 | 100% (active) | inactive | inactive | inactive | inactive
O=C(Nc1cc(F)c(F)c(-c2cccnc2)c1)N1CCc2cc(Cl)c(Cl)cc21 | 9% | 0% | 5 | 94% (active) | inactive | inactive | inactive | inactive
CN(C)C(=O)CCCn1c(CNCCCNc2cc(=O)c3ccccc3[nH]2)cc2c(Cl)cc(Cl)cc21 | -4% | 1% | -1 | 89% (active) | inactive | inactive | inactive | inactive
COc1ccc2c(c1)CCCC2NCCCCNC(=O)c1ccc(NC(=O)c2ccc(Cl)cc2)cc1 (stereo not drawn) | 49% | 27% | -7 | 100% (active) | inactive | inactive | inactive | inactive
Cc1cccc2[nH]c(-c3ccc(-c4cccc(CNCc5ccccc5)c4)s3)nc12 | 50% (active) | 3% | -3 | 99% (active) | inactive | inactive | inactive | inactive
O=C(Nc1cccc2ccccc12)N1CCC(NS(=O)(=O)c2cccc(C(F)(F)F)c2)CC1 | 1% | -5% | -1 | 95% (active) | inactive | inactive | inactive | inactive
Cc1cc(N[C@@H](Cc2ccccc2)C(=O)NCc2cccc(F)c2)nc(NCCc2ccc(F)cc2)n1 | 69% (active) | 0% | -2 | 99% (active) | inactive | inactive | inactive | inactive
COc1cc(Cc2cnc(N)nc2N)cc(OCc2cccc(C(=O)O)c2)c1OC | -3% | 8% | 4 | 92% (active) | inactive | inactive | inactive | inactive
Cc1ccc(CN2CCCN(Cc3cccc(NC(=O)c4cc5ccccc5s4)c3)CC2)cc1 | 28% | 32% | -3 | 87% (active) | inactive | inactive | inactive | inactive
CC(C)(C)c1cc2cc(Nc3ccnc4cc(-c5nccs5)ccc34)ccc2[nH]1 | 97% (active) | 5% | -1 | 101% (active) | inactive | inactive | inactive | inactive
CC(C)NCc1ccc(-c2cccc(-c3nc4ccc(F)cc4[nH]3)c2)cc1 | 96% (active) | 14% | -4 | 101% (active) | inactive | inactive | inactive | inactive
CCC(ON1C(N)=NC(N)=NC1(C)C)c1ccc(Cl)cc1 (stereo not drawn) | 90% (active) | 68% (active) | 3 | 91% (active) | inactive | inactive | inactive | inactive
CC(C)CCN=C(N)c1ccc(OCCCCCOc2ccc(C(N)=NCCC(C)C)cc2)cc1 | 94% (active) | 5% | 5 | 98% (active) | inactive | inactive | inactive | inactive
Cc1ccccc1Nc1nc(NCCc2ccccc2)nc2ccccc12 | 18% | 32% | -1 | 82% (active) | inactive | inactive | inactive | inactive
Cc1ccccc1N1CCN(c2ccc(C(=O)Nc3ccccc3)cn2)CC1 | 69% (active) | 44% | -5 | 95% (active) | inactive | inactive | inactive | inactive
CO/C(=C\C=C\c1cc2cc(Cl)c(Cl)cc2[nH]1)C(=O)NC1C[C@H]2CCC[C@@H](C1)N2C (stereo partly drawn) | 51% (active) | 42% | -2 | 93% (active) | inactive | inactive | inactive | inactive
CC(C)c1ccc(OCC(O)CN(C)C(C)C(O)c2ccccc2)c(Br)c1 (stereo not drawn) | 97% (active) | 36% | -3 | 95% (active) | inactive | inactive | inactive | inactive

SMILES | growth inhibition [1] | inhibition [2] | inhibition [3] [%] | growth inhibition [4] | outcome [5] | outcome [6] | outcome [7] | outcome [8]
CCc1cc(OC)ccc1C1CCN(CCCCNC(=O)c2ccc(NC(=O)c3ccc(Cl)cc3)cc2)CC1 | 61% (active) | 23% | 6 | 95% (active) | inactive | inactive | inactive | inactive
Fc1ccc2nc(-c3ccc(-c4ccc(CNCC5CCCO5)cc4)cc3)[nH]c2c1 (stereo not drawn) | 100% (active) | 26% | -3 | 101% (active) | inactive | inactive | inactive | inactive
O=C(Nc1ccc(OC2CCN(Cc3ccsc3)CC2)c(Cl)c1)c1cccs1 | 93% (active) | 16% | 1 | 94% (active) | inactive | inactive | inactive | inactive
Nc1nc2c(ncn2COC2COP(=O)(O)OC2)c(=O)[nH]1 (stereo not drawn) | 54% (active) | 7% | 7 | 81% (active) | inactive | inactive | inactive | inactive
CC(C)CNCc1ccc(-c2cccc(CN(CCN(C)C)C(=O)NCCc3ccccc3)c2)cc1 | 37% | 33% | -6 | 91% (active) | inactive | inactive | inactive | inactive
CC(C)(C)c1ccccc1OCCCON1C(N)=NC(N)=NC1(C)C | 98% (active) | 63% (active) | 5 | 95% (active) | inactive | inactive | inactive | inactive
O=C(Nc1cccc(-c2nn3ccccc3c2-c2ccnc(Nc3cccc(F)c3)n2)c1)c1c(F)ccc(F)c1F | 73% (active) | 33% | -1 | 96% (active) | inactive | inactive | inactive | inactive
NC1CCN(Cc2ccc(-c3ccc(-c4nc5ccccc5[nH]4)s3)cc2)C1 (stereo not drawn) | 99% (active) | 32% | -6 | 101% (active) | inactive | inactive | inactive | inactive
COc1ccc(NC(=O)CCNc2cc(C)nc(NCc3cccc(C)c3)n2)cc1 | 25% | 14% | 1 | 100% (active) | inactive | inactive | inactive | inactive
CCc1cccc(OCCCON2C(N)=NC(N)=NC2(C)C)c1 | 94% (active) | 63% (active) | 5 | 95% (active) | inactive | inactive | inactive | inactive
Cn1cc(C2CCN(CCCCNC(=O)c3sc(-c4ccc(C(F)(F)F)cc4)nc3CO)CC2)c2ccccc21 | 15% | 46% | -3 | 95% (active) | inactive | inactive | inactive | inactive
Cc1ccc(NC(=O)c2ccc3ncccc3c2)cc1OC1CCN(Cc2ccco2)C1 (stereo not drawn) | 42% | 9% | 2 | 86% (active) | inactive | inactive | inactive | inactive
O=C(/C=C/c1ccc(I)cc1)NCCCCCN1CCC(c2c[nH]c3ccc(O)cc23)CC1 | 1% | 14% | 2 | 97% (active) | inactive | inactive | inactive | inactive
CC1CN(Cc2ccc(-c3ccc(-c4nc5ccc(F)cc5[nH]4)s3)cc2)CC(C)O1 (stereo not drawn) | 89% (active) | 35% | -10 | 88% (active) | inactive | inactive | inactive | inactive
COc1cc2c(cc1C(F)(F)F)N(C(=O)Nc1cc(F)cc(-c3cccnn3)c1)CC2 | 34% | 21% | 6 | 90% (active) | inactive | inactive | inactive | inactive
O=C(Nc1cccc(C(F)(F)F)c1)c1ccc(S(=O)(=O)NC2CCN(CC3CCCCC3)C2)cc1 (stereo not drawn) | -3% | 16% | -4 | 92% (active) | inactive | inactive | inactive | inactive
CC(C)C[C@H](NC(=O)c1cc2ccccc2s1)C(=O)N[C@H]1CCN(Cc2ccc(OCCCN(C)C)c(Cl)c2)C1 | 89% (active) | 83% (active) | 1 | 100% (active) | inactive | inactive | inactive | inactive
Cc1nn(-c2ccccc2)nc1C(=O)N(Cc1ccc(-c2ccc(CNCCc3ccc(S(C)(=O)=O)cc3)cn2)cc1)C(C)CN(C)C (stereo not drawn) | 87% (active) | 25% | -8 | 101% (active) | inactive | inactive | inactive | inactive
O=C(NCCN1CCCC1)c1cc(-c2ccc(Cl)c(O)c2)c(-c2ccncc2)o1 | -5% | -23% | 0 | 92% (active) | inactive | inactive | inactive | inactive
O=C(Nc1cccc([N+](=O)[O-])c1)Nc1ccc(Cl)c(C(F)(F)F)c1 | 87% (active) | 15% | 6 | 96% (active) | inactive | inactive | inactive | inactive

Reference: PubChem BioAssay
